From the supplement of paper PMC10981050
“And” between values parts separate entries of the source, which are not always exact repeats. Equal values may be shown once. Where a name gives a salt, the structure may show the parent alone.

What was measured:
Assay in all cases: cell viability relative to vehicle control; higher = less cytotoxic
Conditions in all cases: 10 µM
K562 = system: K562
How it was run: (§1)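 CRISPR-edited mutant clones and isogenic wild-type clones from four leukaemia lines were screened against Selleck bioactive, kinase and epigenetic probe libraries, with identity-inconsistent compounds excluded. Each compound was acoustically dispensed at a single 10 µM dose into 384-well plates holding 2000 cells in 50 µL medium per well. After 48 h the supernatant was removed and CellTiter-Glo luminescence was read. Viability was expressed as percent of the on-plate vehicle control and analysed in Genedata Screener.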

MARIMO = system: MARIMO
How it was run: as §1

MOLM14 = system: MOLM14
How it was run: as §1

OCI-AML2 = system: OCI-AML2
How it was run: as §1

Row | Compound | cell viability (K562; SRSF2 genotype: SRSF2 P95H/wt) | cell viability (K562; SRSF2 genotype: SRSF2 wt/wt) | cell viability (MARIMO; SRSF2 genotype: SRSF2 P95H/wt) | cell viability (MARIMO; SRSF2 genotype: SRSF2 wt/wt) | cell viability (MOLM14; SRSF2 genotype: SRSF2 P95H/wt) | cell viability (MOLM14; SRSF2 genotype: SRSF2 wt/wt) | cell viability (OCI-AML2; SRSF2 genotype: P95H/wt) | cell viability (OCI-AML2; SRSF2 genotype: wt/wt)
1 | COc1ccc(Cn2ccc3ccc(C(=O)NO)cc32)cc1 | 91.2% and 87.7% | 84.4% | 65.9% | 75.9% | 84.1% | 81.6% | 69.3% | 75.5%
2 | Nc1ccc(Oc2ccc(-c3ccc(Oc4ccc(N)cc4)cc3)cc2)cc1 [4,4prime-Bis(4-aminophenoxy)biphenyl] | 103% and 98.3% | 110% | 96.9% | 101% | 100% | 102% | 96% | 112%
3 | Oc1ccc2ccccc2c1N=Nc1ccc(N=Nc2ccccc2)cc1 [Solvent Red 23] | 83.7% and 81.2% | 82% | 82.6% | 90.8% | 76% | 85.3% | 75.3% | 78.7%
4 | CCn1cc(-c2ccnc3[nH]c(-c4cccc(CN(C)C)c4)cc23)c(-c2ccc(NC(=O)N(C)C)cc2)n1 | 36.2% and 51.2% | 45.9% | 30.3% | 27% | 1.95% | 2.96% | 1.06% | 7.2%
5 | O=C(Nc1ccccc1-c1cn2c(CN3CC[C@@H](O)C3)csc2n1)c1ccc2ccccc2c1 | 23.9% and 46% | 39.3% | 57.1% | 65% | 72.4% | 80.5% | 65.3% | 64.4%
6 | CCCCCCC1CCC(=O)O1 (stereo not given) | 96.5% and 97.2% | 97.8% | 97.3% | 101% | 103% | 102% | 96.3% | 106%
7 | Nc1nc(-c2nn(Cc3ccccc3F)c3ncccc23)ncc1C1CC1 | 110% and 114% | 95.3% | 103% | 101% | 104% | 104% | 83.9% | 86.4%
8 | CN1CCC(NC(=O)c2cc(-c3c(O)cc(O)cc3Oc3ccc([N+](=O)[O-])cc3)on2)CC1 | 17.4% and 26.5% | 23.6% | 29.8% | 23.9% | 1.68% | 1.87% | 17.5% | 19.7%
9 | CCCCOCc1ccc(O)c(OC)c1 [Vanillyl Butyl Ether] | 98.9% and 92.9% | 101% | 97.6% | 106% | 98.8% | 101% | 93.1% | 109%
10 | CC(C)c1noc(N2CCC(COc3ccc(-c4ccc(S(C)(=O)=O)cc4)nc3)CC2)n1 | 59.8% and 77.2% | 70.5% | 70% | 34.1% | 90.4% | 95.7% | 28.4% | 36.8%
11 | O=C(O)CCCN1CCC(O[C@@H](c2ccc(Cl)cc2)c2ccccn2)CC1 [Bepotastine Besilate] | 89.5% and 84.3% | 84.8% | 86.5% | 97.8% | 90.9% | 93.3% | 82.6% | 86.2%
12 | C[C@@H]1O[C@@H](O[C@H]2[C@H](O[C@H]3CC[C@@]4(C)[C@@H](CC[C@]5(C)[C@@H]4CC=C4[C@@H]6CC(C)(C)CC[C@]6(C(=O)O[C@@H]6O[C@H](CO[C@@H]7O[C@H](CO)[C@@H](O)[C@H](O)[C@H]7O)[C@@H](O)[C@H](O)[C@H]6O)CC[C@]45C)[C@]3(C)CO)OC[C@H](O)[C@@H]2O)[C@H](O)[C@H](O[C@@H]2O[C@H](CO)[C@@H](O[C@@H]3O[C@H](CO)[C@@H](O)[C@H](O)[C@H]3O)[C@H](O)[C@H]2O)[C@H]1O [Macranthoidin B] | 86.7% and 84.6% | 85% | 83.6% | 94.2% | 86% | 86.6% | 91.4% | 86%
13 | CN(C)C/C=C/C(=O)Nc1cc2c(Nc3ccc(F)c(Cl)c3)ncnc2cc1O[C@H]1CCOC1 [Afatinib (BIBW2992)] | 8.97% and 5.94% | 6.24% | 1.96% | 1.37% | 0.03% | 0.04% | 0.06% | 0.13%
14 | CNCCN(C)Cc1c[nH]nc1-c1ccc(O[C@H]2C[C@H](OCCC3CCOCC3)C2)cc1 | 90% and 92.8% | 89.7% | 89% | 92.4% | 79.4% | 96.4% | 67.1% | 75.1%
15 | CC[C@@H]1C(=O)N(C)c2cnc(Nc3ccc(C(=O)N[C@H]4CC[C@H](N5CCN(CC6CC6)CC5)CC4)cc3OC)nc2N1C(C)C [BI6727 (Volasertib)] | 3.41% and 6.94% | 9.46% | 12.2% | 16.7% | 3.23% | 0.61% | 4.52% | 11.5%
16 | N[C@@H](CS)C(=O)O [L-Cysteine HCl] | 87.6% and 82.9% | 82.4% | 89% | 97.7% | 89.1% | 87.8% | 89.1% | 94.3%
17 | CC1(C)C2CCC1(C)C(O)C2 (stereo not given) [Borneol] | 101% and 89.9% | 94.2% | 89.7% | 99.5% | 97.5% | 99.5% | 87.9% | 105%
18 | CCCOC(C(=O)OC1CCN(C)CC1)(c1ccccc1)c1ccccc1 [Propiverine hydrochloride] | 80.6% and 87.8% | 88.2% | 68.5% | 79.1% | 75.2% | 85.2% | 72.1% | 64.2%
19 | [Na+].[Na+].[Na+].[Na+].[Na+].[Na+].[O]=[W](=[O])([O-])[O-].[O]=[W](=[O])([O-])[O-].[O]=[W](=[O])([O-])[O-].[O]=[W](=[O])=[O].[O]=[W](=[O])=[O].[O]=[W](=[O])=[O].[O]=[W](=[O])=[O].[O]=[W](=[O])=[O].[O]=[W](=[O])=[O].[O]=[W](=[O])=[O].[O]=[W](=[O])=[O].[O]=[W](=[O])=[O] [SodiuM Metatungstate] | 103% and 109% | 106% | 121% | 106% | 103% | 109% | 88.9% | 93.5%
20 | O.O.O.O.O.O.O.[Cl][La]([Cl])[Cl] [Lanthanum(III) chloride heptahydrate] | 107% and 102% | 102% | 109% | 114% | 107% | 104% | 99.2% | 99.4%

Row | Compound | cell viability (K562; SRSF2 genotype: SRSF2 P95H/wt) | cell viability (K562; SRSF2 genotype: SRSF2 wt/wt) | cell viability (MARIMO; SRSF2 genotype: SRSF2 P95H/wt) | cell viability (MARIMO; SRSF2 genotype: SRSF2 wt/wt) | cell viability (MOLM14; SRSF2 genotype: SRSF2 P95H/wt) | cell viability (MOLM14; SRSF2 genotype: SRSF2 wt/wt) | cell viability (OCI-AML2; SRSF2 genotype: P95H/wt) | cell viability (OCI-AML2; SRSF2 genotype: wt/wt)
21 | CC(C)(NS(=O)(=O)c1ccc2c(Cl)cnc(N=C(N)N)c2c1)C(=O)O | 102% and 104% | 104% | 101% | 111% | 101% | 102% | 99.1% | 117%
22 | CC1=CC(=O)CC(C)(C)C1=O [Ketoisophorone] | 98.4% and 92.1% | 100% | 98.3% | 110% | 101% | 105% | 96.1% | 108%
23 | N#CC(=Cc1ccc(-c2cc(Cl)ccc2Cl)o1)C(=O)Nc1cccc2ncccc12 | 101% and 104% | 91.8% | 99.1% | 99.8% | 116% | 112% | 88.3% | 92%
24 | CC(=O)N1CCN(c2ccc(NC(=O)Cc3cnc(-c4ccnc(F)c4)c(C)c3)nc2)CC1 | 88.7% and 84.8% | 82.3% | 85.7% | 97.8% | 80.4% | 86.7% | 91.1% | 94.6%
25 | N#C/C(=C(/N)Sc1ccc(N)cc1)c1ccccc1C(F)(F)F | 85.3% and 90.9% | 85.1% | 54% | 46.4% | 82.4% | 91.5% | 67.7% | 61.3%
26 | COc1cc2c(=O)c(-c3ccc(O)cc3)coc2cc1O [Glycitein] | 97.5% and 92.1% | 102% | 95.4% | 90.8% | 93.7% | 98.1% | 90.3% | 82.3%
27 | CC(C)(CO)n1cc(C(=O)c2cncc(NC(=O)Cc3ccc(Cl)cn3)c2)c2cnc(N)nc21 | 104% | 111% | 115% | 109% | 64.3% | 76.5% | 107% | 93.4%
28 | C=C(C)C1CC=C(C)CC1 (single isomer, unassigned; (+)) [(+)-Dipentene] | 114% and 103% | 116% | 104% | 108% | 110% | 108% | 109% | 115%
29 | CCCCC1OC(=O)c2ccccc21 (stereo not given) [3-n-Butylphathlide] | 93.7% and 104% | 91.5% | 91.9% | 104% | 99.8% | 96.7% | 90.6% | 94.2%
30 | CC(C)=CCCC(C)=CCCC(C)=CCCC(C)=CCC1=C(C)C(=O)c2ccccc2C1=O [Vitamin K2] | 93.6% and 95.4% | 102% | 82.8% | 92.6% | 87.7% | 101% | 88.6% | 89.1%
31 | COc1ccc(NC(=O)c2ccc(C(=N)N(C)C)cc2)c(C(=O)Nc2ccc(Cl)cn2)c1 [Betrixaban] | 89.2% and 82.7% | 86.6% | 82.8% | 90.1% | 95.6% | 96.2% | 85.8% | 74.6%
32 | O=c1cc(N2CCOCC2)oc2c1ccc1ccccc12 | 96.7% and 102% | 99.6% | 93.3% | 102% | 89.2% | 96.7% | 87.6% | 96.7%
33 | Nc1ncnc2c1c(-c1cnc3[nH]ccc3c1)nn2C1CCCC1 | 6.97% and 21.9% | 9.11% | 27.8% | 26.9% | 9.21% | 13.2% | 2.15% | 7.66%
34 | Cc1ccc(Sc2cncc3sc(C(N)=O)cc23)cc1 | 91.6% and 90.7% | 90.6% | 95.7% | 102% | 89.3% | 100% | 68.8% | 69.4%
35 | COC(=O)c1cc(OC)c(OC)c(OC)c1 [Methyl EudesMate] | 103% and 105% | 100% | 97.6% | 109% | 108% | 106% | 102% | 110%
36 | O=C(O)c1cc2cccc([N+](=O)[O-])c2[nH]1 | 103% and 105% | 103% | 98.9% | 107% | 106% | 101% | 111% | 111%
37 | O=Cc1ccc(O[C@@H]2O[C@H](CO)[C@@H](O)[C@@H](O)[C@H]2O)cc1 [Helicide] | 99% and 102% | 103% | 96% | 99.9% | 97.8% | 104% | 99.8% | 96.5%
38 | Cc1cc(Nc2cc(Cl)nc(Oc3ccc([N+](=O)[O-])cc3)n2)n[nH]1 [Autophinib] | 30.5% and 32.9% | 31.3% | 33.4% | 53.3% | 29.9% | 14.5% | 50% | 47.9%
39 | CCCC(CCC)C(=O)O[C@H]1C[C@H]2CC[C@@H](C1)[N+]2(C)C [anisotropine methylbromide] | 101% | 104% | 106% | 107% | 98% | 101% | 106% | 93.6%
40 | COC(=O)C1=CO[C@@H](O[C@@H]2O[C@H](CO)[C@@H](O)[C@H](O)[C@H]2O)[C@H]2[C@@H]1C(=O)C[C@@H]2C [Verbenalin] | 104% and 98.5% | 104% | 99.9% | 100% | 110% | 103% | 98.4% | 100%
